Assay [1] in a line: NCI Yeast Anticancer Drug Screen. Data for the rad50 strain (AID 155).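 Note: 0% = growth of vehicle-only cultures of the same strain.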 The conditions noted are these: S. cerevisiae rad50 strain growth inhibition, active compounds read high. An outline of the steps: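 Yeast carrying a defined DNA repair defect were exposed to test compounds, and growth was compared with vehicle-treated controls to give percent inhibition.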
Assay [2] can be described thus: NCI Yeast Anticancer Drug Screen. Data for the mec2-1 strain (AID 157). The settings on record: S. cerevisiae mec2-1 strain, active compounds read high. Summed up:
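mec2-1 yeast strain, carrying an alteration in DNA damage repair or cell cycle control, was exposed to compounds; growth inhibition was measured relative to vehicle-treated controls.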

Assay [3] can be described thus: NCI Yeast Anticancer Drug Screen. Data for the sgs1 mgt1 strain (AID 161).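 Note: 0% = growth of cultures given vehicle only.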 The conditions noted are these: S. cerevisiae sgs1 mgt1 strain, active compounds read high. An outline of the steps: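 Compounds are added to genetically altered yeast, and growth is compared with cultures given vehicle alone to give percent inhibition.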
A short description of assay [4]: NCI Yeast Anticancer Drug Screen. Data for the cln2 rad14 strain (AID 165).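 Note: 0% = growth equal to vehicle treated cultures.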 The settings on record: S. cerevisiae cln2 rad14 strain, active compounds read high. Summed up: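 Yeast carrying cln2 and rad14 alterations (cell cycle control and DNA damage repair) were exposed to compounds. Growth inhibition was measured against vehicle-treated controls.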
A short description of assay [5]: NCI Yeast Anticancer Drug Screen. Data for the bub3 strain (AID 167). The settings on record: S. cerevisiae bub3 mutant strain, active compounds read high. An outline of the steps:
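Compounds were applied to a genetically altered yeast strain carrying a cell-cycle control defect. Growth inhibition was scored against vehicle-treated controls.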

Assay [6] can be described thus: NCI Yeast Anticancer Drug Screen. Data for the mlh1 rad18 strain (AID 175). The settings on record: S. cerevisiae mlh1 rad18 strain growth inhibition, active compounds read high. Summed up: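 Growth inhibition of the yeast strain was measured after compound exposure and expressed relative to vehicle-treated controls. The strain carries defined defects in DNA damage repair.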

Where [7] appears, read: at 5.0 µM (retest, dose inferred, filed as 0.5).
Where [8] appears, read: at 50.0 µM (retest, dose inferred, filed as 5.0).

This is part of a sample that, as a whole, favours compounds with a hit. Of some 79,000 tested, about 15% had one in any assay. A number with no mark means an inactive call. Active and inactive are the calls of the source. Cut-off read from the data, not from the text of the source: active = growth inhibition above about 70%; inactive = the rest.

For nine molecules, growth inhibition results are on record in PubChem BioAssay (NCI).

Regarding `Nc1ccc2ccccc2c1N=Cc1ccccc1[N+](=O)[O-]`, the growth inhibition is -3% in assay [1] (setting [7]); 72% (active) in assay [1] (setting [8]); 85.8% (active) in assay [1] (at 50.0 µM); -10% in assay [2] (setting [7]); 90% (active) in assay [2] (setting [8]); 29.8% in assay [2] (at 50.0 µM). Besides, the growth inhibition is 5% in assay [3] (setting [7]); 92% (active) in assay [3] (setting [8]); 96.8% (active) in assay [3] (at 50.0 µM); -9% in assay [4] (setting [7]); 54% in assay [4] (setting [8]); -40.1% in assay [4] (at 50.0 µM). For the same molecule, the growth inhibition in assay [5] (setting [7]) was 15%; in assay [5] (setting [8]) it was 85% (active); in assay [5] (at 50.0 µM), 30.2%; in assay [6] (setting [7]) it was 11%; in assay [6] (setting [8]), 91% (active); in assay [6] (at 50.0 µM), 84.3% (active).
As for `c1ccc2c(c1)OCC(CNCCNCC1COc3ccccc3O1)O2` (configuration not stated), the growth inhibition in assay [1] (setting [7]) is 51%; in assay [1] (setting [8]), 69%; in assay [1] (at 50.0 µM), 72% (active); in assay [2] (setting [7]), 69%; in assay [2] (setting [8]) it was 79% (active); in assay [2] (at 50.0 µM), 57.9%. Also, the growth inhibition in assay [3] (setting [7]) is 70% (active); in assay [3] (setting [8]), 86% (active); in assay [3] (at 50.0 µM) it was 87.5% (active); in assay [4] (setting [7]) it was 45%; in assay [4] (setting [8]), 63%; in assay [4] (at 50.0 µM), 87% (active). For the same molecule, the growth inhibition in assay [5] (setting [7]) was 43%; in assay [5] (setting [8]), 55%; in assay [5] (at 50.0 µM), 58.3%; in assay [6] (setting [7]), 75% (active); in assay [6] (setting [8]), 74% (active); in assay [6] (at 50.0 µM) it was 67.2%.
For `COC(=O)c1cc[nH]c(=O)c1`, the growth inhibition in assay [1] (setting [7]) was -150%; in assay [1] (setting [8]), -166%; in assay [1] (at 50.0 µM), 9.2%; in assay [2] (setting [7]) it was -48%; in assay [2] (setting [8]) it was -56%; in assay [2] (at 50.0 µM), 12.2%. The growth inhibition in assay [3] (setting [7]) was -62%; in assay [3] (setting [8]) it was -68%; in assay [3] (at 50.0 µM) it was 11.4%; in assay [4] (setting [7]), -55%; in assay [4] (setting [8]) it was -70%; in assay [4] (at 50.0 µM) it was -18.8%. In addition, the growth inhibition in assay [5] (setting [7]) was -71%; in assay [5] (setting [8]), -86%; in assay [5] (at 50.0 µM) it was 0.55%; in assay [6] (setting [7]), -138%; in assay [6] (setting [8]), -122%; in assay [6] (at 50.0 µM), 60.8%.
With `CC1=NC(=Cc2cccc(Cl)c2)C(=O)N1n1c(-c2ccccc2)nc2ccccc2c1=O`, the growth inhibition in assay [1] (setting [7]) was 18%; in assay [1] (setting [8]) it was 73% (active); in assay [1] (at 50.0 µM), 68.5%; in assay [2] (setting [7]), 21%; in assay [2] (setting [8]), 77% (active); in assay [2] (at 50.0 µM), 69.9%. The growth inhibition is 11% in assay [3] (setting [7]); 71% (active) in assay [3] (setting [8]); 79.4% (active) in assay [3] (at 50.0 µM); 16% in assay [4] (setting [7]); 84% (active) in assay [4] (setting [8]); 78% (active) in assay [4] (at 50.0 µM). The growth inhibition in assay [5] (setting [7]) is -9%; in assay [5] (setting [8]) it was 86% (active); in assay [5] (at 50.0 µM), 74.7% (active); in assay [6] (setting [7]), 11%; in assay [6] (setting [8]), 81% (active); in assay [6] (at 50.0 µM) it was 81.7% (active).
`COC(=O)c1cc(-c2ccc([N+](=O)[O-])cc2)c2c(=O)n(-c3ccccc3)[nH]c2n1`: the growth inhibition in assay [1] (setting [7]) was 0%; in assay [1] (setting [8]), 84% (active); in assay [1] (at 50.0 µM), 89.8% (active); in assay [2] (setting [7]), -1%; in assay [2] (setting [8]), 75% (active); in assay [2] (at 50.0 µM), 91.1% (active). The growth inhibition in assay [3] (setting [7]) was -1%; in assay [3] (setting [8]), 85% (active); in assay [3] (at 50.0 µM) it was 61.1%; in assay [4] (setting [7]) it was -3%; in assay [4] (setting [8]), 77% (active); in assay [4] (at 50.0 µM), 42.4%. Moreover, the growth inhibition in assay [5] (setting [7]) is -3%; in assay [5] (setting [8]) it was 83% (active); in assay [5] (at 50.0 µM) it was 50.2%; in assay [6] (setting [7]) it was -3%; in assay [6] (setting [8]), 86% (active); in assay [6] (at 50.0 µM), 92.2% (active).
Take `N#CSc1ccc2nc(NCO)sc2c1`: the growth inhibition in assay [1] (setting [7]) was 22%; in assay [1] (setting [8]), 97% (active); in assay [1] (at 50.0 µM), 98.9% (active); in assay [2] (setting [7]) it was 7%; in assay [2] (setting [8]) it was 97% (active); in assay [2] (at 50.0 µM), 99.3% (active). Moreover, the growth inhibition in assay [3] (setting [7]) is 18%; in assay [3] (setting [8]), 98% (active); in assay [3] (at 50.0 µM), 99.3% (active); in assay [4] (setting [7]), -9%; in assay [4] (setting [8]), 89% (active); in assay [4] (at 50.0 µM), 96% (active). Moreover, the growth inhibition in assay [5] (setting [7]) was 12%; in assay [5] (setting [8]), 97% (active); in assay [5] (at 50.0 µM), 95.4% (active); in assay [6] (setting [7]), 45%; in assay [6] (setting [8]), 97% (active); in assay [6] (at 50.0 µM) it was 99.1% (active).
Regarding `O=[N+]([O-])c1c(I)ccc2ccccc12`, the growth inhibition in assay [1] (setting [7]) is -24%; in assay [1] (setting [8]) it was 90% (active); in assay [1] (at 50.0 µM), 41.9%; in assay [2] (setting [7]) it was 0%; in assay [2] (setting [8]), 89% (active); in assay [2] (at 50.0 µM), -0.95%. For the same molecule, the growth inhibition in assay [3] (setting [7]) is -6%; in assay [3] (setting [8]), 95% (active); in assay [3] (at 50.0 µM), 17.6%; in assay [4] (setting [7]), -9%; in assay [4] (setting [8]) it was 41%; in assay [4] (at 50.0 µM), 11.5%. For the same molecule, the growth inhibition is -2% in assay [5] (setting [7]); 66% in assay [5] (setting [8]); 5.25% in assay [5] (at 50.0 µM); 1% in assay [6] (setting [7]); 94% (active) in assay [6] (setting [8]); 36.5% in assay [6] (at 50.0 µM).
`Nc1c(C(=O)O)cccc1[N+](=O)[O-]`: the growth inhibition in assay [1] (setting [7]) is 2%; in assay [1] (setting [8]), -1%; in assay [1] (at 50.0 µM), -5.1%; in assay [2] (setting [7]), 1%; in assay [2] (setting [8]), -2%; in assay [2] (at 50.0 µM), 9.25%. For the same molecule, the growth inhibition in assay [3] (setting [7]) was -1%; in assay [3] (setting [8]), -1%; in assay [3] (at 50.0 µM), -9.1%; in assay [4] (setting [7]), -1%; in assay [4] (setting [8]), 3%; in assay [4] (at 50.0 µM), 23.2%. Also, the growth inhibition in assay [5] (setting [7]) was 1%; in assay [5] (setting [8]) it was 0%; in assay [5] (at 50.0 µM) it was -2.1%; in assay [6] (setting [7]), 1%; in assay [6] (setting [8]), 3%; in assay [6] (at 50.0 µM), -5.05%.
In the case of `CCCCCCCCCCCCNC(=O)c1cc[n+](Cc2ccc(Cl)c(Cl)c2)cc1`, the growth inhibition in assay [1] (setting [7]) was 99% (active); in assay [1] (setting [8]), 98% (active); in assay [1] (at 50.0 µM), 99.3% (active); in assay [2] (setting [7]), 100% (active); in assay [2] (setting [8]) it was 97% (active); in assay [2] (at 50.0 µM) it was 99.2% (active). The growth inhibition in assay [3] (setting [7]) is 100% (active); in assay [3] (setting [8]), 98% (active); in assay [3] (at 50.0 µM), 99.1% (active); in assay [4] (setting [7]) it was 88% (active); in assay [4] (setting [8]), 98% (active); in assay [4] (at 50.0 µM), 97.8% (active). Besides, the growth inhibition in assay [5] (setting [7]) was 98% (active); in assay [5] (setting [8]), 98% (active); in assay [5] (at 50.0 µM), 98.8% (active); in assay [6] (setting [7]) it was 99% (active); in assay [6] (setting [8]) it was 99% (active); in assay [6] (at 50.0 µM), 99% (active).
